Measured values from PubChem BioAssay (NCATS).
Values without a mark were called inactive. How the calls were made is not given here.

Test system: HIV-1 nucleocapsid protein NCp7 (binding to TG oligonucleotide)
Experiment: HIV Nucleocapsid (AID 346);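 further: potency is for inhibitors that block NC binding and lower polarization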
Conditions: HIV-1 NC / fluorescein-TGTGTGTG probe, fluorescence polarization
Summary of the method: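 Fluorescence polarization readout: labelled TG4xF oligo (10 nM) with 100 nM nucleocapsid protein, high-salt (250mM NaCl) Hepes pH 7.5 buffer containing zinc and fresh reducing agents. Compounds added by pin tool; incubation 1 hr, room temperature.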
Potency means the concentration at half of the fitted maximal effect.

Compound	Potency
COC(=O)N1CCC2(CCN(Cc3cc(C(F)(F)F)cc(C(F)(F)F)c3)CC2)CC1	> 20 µM
O=c1cnc2cnc(N3CCOCC3)nc2n1Cc1ccc(F)cc1	20.6 µM
CCNc1ncc2nc(-c3cccs3)c(=O)n(C[C@H]3CCCO3)c2n1	> 20 µM
COCCNc1nc(-c2c(C)noc2C)nc2ccccc12	> 20 µM
COc1cccc(Nc2ncc3nc(-c4ccccc4)c(=O)n(C[C@H]4CCCO4)c3n2)c1	> 20 µM
COc1ccc(Oc2ncc3nc(-c4cccc(C#N)c4)c(=O)n(C)c3n2)cc1	> 20 µM
O=C(c1cc(C(F)(F)F)cc(C(F)(F)F)c1)N1CCC2(CC1)CCN(c1ccncc1)CC2	> 20 µM
COCCn1c(=O)c(-c2cc(F)cc(F)c2)nc2cnc(Oc3ccc(OC)cc3)nc21	> 20 µM
FC(F)(F)c1ccccc1-c1nccc(NCCN2CCOCC2)n1	> 20 µM
Cc1ccccc1-c1nc(NCc2cccnc2)c2ccccc2n1	> 20 µM
COc1ccc2[nH]cc(CCNc3cc(-c4ccccc4OC)ncn3)c2c1	> 20 µM
COc1ccccc1CCn1c(=O)c(-c2ccc(Cl)cc2)nc2cncnc21	> 20 µM
CC(=O)NCCNc1ccnc(-c2ccccc2C)n1	> 20 µM
CN(Cc1ccco1)c1ccnc(-c2cccnc2)n1	> 20 µM
CN(C)c1ccc(-c2cc(Nc3ccc(F)cc3)ncn2)cc1	> 20 µM
Cc1nc2cnc(N3CCN(C)CC3)nc2n(-c2ccccc2)c1=O	> 20 µM
COc1ccccc1-c1ccc2ncnc(N(C)Cc3ccco3)c2c1	> 20 µM
COc1ccc2[nH]cc(CCNc3nc(-c4cccc(C#N)c4)nc4ccccc34)c2c1	> 20 µM
CS(=O)(=O)Nc1cccc(-c2nc(Nc3ccccc3)c3ccccc3n2)c1	> 20 µM
COCCNc1ncnc2ccc(-c3ccc(N(C)C)cc3)cc12	> 20 µM

Compound	Potency
CC(=O)NCCNc1ncnc2ccc(-c3ccccc3C)cc12	> 20 µM
CN1CCN(c2ncc3nc(-c4cccs4)c(=O)n(CCc4ccccc4)c3n2)CC1	> 20 µM
COC(=O)N1CCC2(CCCN(Cc3ccc(C#N)cc3)C2)CC1	> 20 µM
Cc1noc(C)c1C(=O)N1CCC2(CCN(Cc3ccccc3)CC2)CC1	> 20 µM
CN(C)c1ccc(-c2cc(NCc3ccccc3)ncn2)cc1	> 20 µM
COc1ccccc1-c1cncnc1NCc1cccnc1	> 20 µM
CC(=O)NCCNc1nc(-c2c(C)noc2C)nc2ccccc12	> 20 µM
N#Cc1cccc(-c2ccc3ncnc(NCc4ccccc4)c3c2)c1	> 20 µM
COc1ccccc1-c1ccc2ncnc(NC3CCNCC3)c2c1	> 20 µM
Cc1ccccc1-c1nc(NC2CCNCC2)c2ccccc2n1	> 20 µM
CCNc1ncc2nc(-c3ccc(Cl)cc3)c(=O)n(Cc3ccc(F)cc3)c2n1	14 µM
N#Cc1cccc(-c2cncnc2-n2ccnc2)c1	> 20 µM
COc1ccccc1CNc1nc(-c2cccc(C#N)c2)nc2ccccc12	> 20 µM
COc1cccc(-c2cc(NCc3ccccc3)ncn2)c1	> 20 µM
Cc1nc2cnc(N3CCOCC3)nc2n(CCC#N)c1=O	> 20 µM
N#CCCn1c(=O)c(-c2cccs2)nc2cnc(Oc3ccccc3)nc21	> 20 µM
COc1ccc(C(=O)N2CCC3(CCCN(Cc4cc(C(F)(F)F)cc(C(F)(F)F)c4)C3)CC2)cc1	> 4 µM
O=c1c(-c2cccc(F)c2)nc2cncnc2n1C1CC1	> 20 µM
COC(=O)N1CCC2(CC1)CN(C(=O)Nc1ccccc1)C2	> 20 µM
Cc1noc(C)c1-c1ccc2ncnc(Nc3ccccc3)c2c1	> 20 µM
